# Screens: PubChem BioAssay, Broad Institute
# The full list was thinned out, with hits kept by preference.
# Tgondii IFNg: inhibitors of Toxoplasma gondii growth with IFN-gamma | Toxoplasma gondii growth in IFN-gamma-treated host cells; stronger effect = lower value | activity change, negative = inhibition, % (test concentration not listed) | 69,000 tested, 3.8% active | AID 1259416; in the data active means activity change below about -70%, passing the limit was not always enough;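 further: host cells are HeLa cells infected with Toxoplasma gondii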
# * = called active by the depositor.
SMILES,Tgondii IFNg
CCOC(=O)N1CCC(NCc2cc(-c3ccco3)on2)CC1,-4
C[C@H]1CN([C@@H](C)CO)C(=O)c2ccccc2-c2ccccc2CO[C@H]1CN(C)C(=O)Nc1cccc(C(F)(F)F)c1,-49
CCOC(=O)c1c[nH]c2ccccc2c1=O,-64
C[C@@H]1CN([C@H](C)CO)C(=O)c2cc(NC(=O)C3CCCCC3)ccc2O[C@@H](C)CCCCO[C@@H]1CN(C)C(=O)CCC(F)(F)F,9
Cc1cc(Cn2ccnc2-c2cccc3nonc23)on1,4
COc1ccc(-c2ncccc2C(=O)N2C[C@H]3CC[C@@H]2C3)cn1,-1
Cc1ccc(-c2cc(O)c3c(c2)CN(C(=O)CCCn2cncn2)CCO3)cc1,-76*
COc1ccccc1-c1nc(-c2cccc(NC(=O)c3ccco3)c2)no1,309
CCn1c(C2CCCN(C(=O)C3CCNCC3)C2)nn(CCN(C)C)c1=O (stereo not drawn),1
O=C(Nc1ccc(F)cc1F)c1nc(Nc2ccccc2)c2ccccc2n1,-9
CC(C)OC(=O)c1cc2c(ccn2-c2ccc(F)cc2)n1Cc1ccc2ccccc2n1,142
CN=C(N)NC(=O)Nc1c(C)cccc1C,15
CN1CCCC2(CCN(C(=O)CCc3cc(Cl)no3)C2)C1=O (stereo not drawn),3
COC(=O)c1ccccc1-c1ccccc1C(=O)OC,-59
Cc1ccc(N2CC[C@H]3CN(C(=O)c4ccccc4)C[C@@H]3C2)nn1,-5
O=C1C(=O)N(CN2CCc3c([nH]c4ccccc34)C2C(F)(F)F)c2ccc(F)cc21 (stereo not drawn),43
O=C(Cn1ncc2c(N3CCCC3)ncnc21)Nc1ccc(F)cc1F,55
COc1ccc(Nc2nc(NC(=O)Nc3ccc(Cl)cc3)n[nH]2)cc1,-53
COc1cccc(-c2nc(CSc3nc4c(=O)[nH]cnc4n3-c3ccccc3)c(C)o2)c1OC,-54
CC(C)(C)CC(=O)N1C[C@@H]2c3nc(N4CCOCC4)ncc3CS(=O)(=O)[C@H]2C1,-14
O=C(NCc1cc(Cl)c2c(c1)OCCCO2)c1cccc(Nc2ncccn2)c1,-71*
O=C(c1ccccc1)c1ccc2[nH]c(=S)[nH]c2c1,-94*
Cc1ccc(CNS(=O)(=O)c2ccc3[nH]c(=O)ccc3c2)o1,14
O=C(O)CCC(=O)N1CC[C@H]2[C@H]1CC(=O)N2c1ccsc1,5
Cc1cccnc1N1C[C@H]2CN(Cc3cccc(F)c3)C(=O)[C@@H]2C1,68
SMILES,Tgondii IFNg
CCn1cc(CN2CCN(C(=O)c3cc4c(F)cccc4[nH]3)CC2)c(C)n1,-108*
CCN(CC)C(=O)Cn1c(=O)n(Cc2ccco2)c2ncccc21,28
NC(=O)C1(N2CCCCC2)CCN(c2ncc(NC(=O)c3ccc(Cl)cc3)cc2C(=O)O)CC1,2
CN1CC2(CCN(C(=O)C3CCC(=O)N3)CC2)COc2ccccc2S1(=O)=O (stereo not drawn),9
O=C(c1n[nH]c2c1CCN(Cc1cccnc1)C2)N1CCCC1,-1
Cn1cnc(-c2ccccc2)c1-c1ccc(-n2cncn2)cc1,-9
Cc1cc2nc3ccccc3c(=O)n2c(SCc2ccc(Cl)cc2Cl)n1,4
COC(=O)c1cccc(NC(=O)Nc2ccc(-c3nc(-c4ccc(C)cc4C)co3)cc2)c1,18
O=C(c1ccc[nH]1)N1CCC2(CC(Nc3ncccn3)CO2)C1 (stereo not drawn),25
Cc1cnc(Nc2cccc(C3CCCN3C(=O)CCOc3ccccc3C)n2)s1 (stereo not drawn),-52
O=C(O)c1ccc2cc(-c3ccc(O)c(C45CC6CC(CC(C6)C4)C5)c3)ccc2c1,-74*
Cc1ccc(-c2nnc(-c3nc(N4CCCC4)c4ccccc4n3)o2)cc1,106
COCC(=O)Nc1ccc2c(c1)OC[C@@H](C)N(C(=O)CN1CCOCC1)C[C@@H](C)[C@H](OC)CN(C)C2=O,-27
O=C1NN=CC1CCCNC(=S)Nc1cccc(C(F)(F)F)c1 (stereo not drawn),13
CSc1nsc(NC(=O)OCc2ccc(Cl)cc2)n1,12
O=C1NC2(CCN(Cc3ccc(F)cc3)CC2)CC1c1ccncc1 (stereo not drawn),-25
Cc1cc(C(=O)Oc2cc(C)c(Cl)c(C)c2)no1,-50
O=C(c1ccoc1)N1CCCC2(C1)Nc1cccnc1NC2=NC1CCCC1 (stereo not drawn),26
O=C(C1CCC1)N1CC(=O)N2[C@H](C1)[C@H](c1ccc(Br)cc1)[C@@H]2CO,-12
CN1CCCN(Cc2cnc3c(-c4ccccc4)cnn3c2)CC1,11
Cn1cnc2cc(C(=O)NC3CCc4ccc(S(=O)(=O)N5CCOCC5)cc43)ccc21 (stereo not drawn),1
CCN1CCN(Cc2ccc(Nc3ncc(F)c(-c4cc(F)c5nc(C)n(C(C)C)c5c4)n3)nc2)CC1,-78*
C[C@@H]1CN([C@H](C)CO)C(=O)c2c(c3ccccc3n2C)-c2ccccc2CO[C@@H]1CN(C)C(=O)[C@@H](Cc1ccccc1)N(C)C,-60
COCCN1C(=O)CCc2cc(NC(=O)COc3ccccc3)ccc21,75
O=C(O)c1ccc(-n2cnnc2)cc1Cl,4
SMILES,Tgondii IFNg
COC1CCCC(C(=O)N2CCC3(CC2)C(=O)Nc2ccc(-c4ccc(C(C)=O)cc4)cc23)C1 (stereo not drawn),-86*
Cc1nc(C)c(CC(=O)Nc2ncc(Cc3ccc(F)cc3)s2)s1,-80*
FC(F)(F)c1cccc(N2CCN(c3nc(-c4ccc(Cl)cc4)nc4ccccc34)CC2)c1,-22
CNC(=O)c1cc2c(nc1NC(C)C)CCN(CCc1ccccc1)CC2,5
COc1cc(CC(=O)O)ccc1OCc1ccccc1,-42
CC(C)[C@H](CO)Nc1nc(Nc2cccc(Cl)c2)c2ncn(C(C)C)c2n1,-74*
NCCCC(N)C(=O)O (stereo not drawn),23
O=C(C1CCC1)N1CC[C@H]2CN(Cc3ccc(Cl)cc3)S(=O)(=O)[C@@H]2CC1,-47
Cc1cc(C)n(CCNC2CCN(c3ccc4c(c3)OCO4)CC2)c(=O)n1,9
O=C(CCCl)NCCc1ccccc1,31
CCNc1ncc(C(=O)N(C)Cc2ccc(OC)c3ncccc23)cn1,-13
CCCc1cc(CNC(=O)c2cc(-c3cccs3)no2)on1,-4
Cc1ccc(C)c(NC(=O)C(=O)NCCc2sc(-c3cccc(F)c3)nc2C)c1,-17
COc1cccc(N2CCN(C3=Nc4c(F)cccc4[C@H](CC(=O)O)N3c3cc(C(F)(F)F)ccc3OC)CC2)c1,-43
Cc1cc(C)nc(N2CCC(C3CC=CCN(CCc4ccccc4)C3=O)CC2)n1 (stereo not drawn),-4
Cn1ccc2cc(S(=O)(=O)N3CCCC(C(=O)N4CCN(c5ncccn5)CC4)C3)ccc21 (stereo not drawn),12
CCCCCCCCCCOC1CCS(=O)(=O)C1 (stereo not drawn),-84*
CN(C)C(=O)c1ccc2c(c1)N(C)C(CC(=O)NCCn1cncn1)CO2 (stereo not drawn),-1
C/C=C/c1ccc([C@@H]2[C@H](CO)N(S(=O)(=O)CC)C23CN(C(C)=O)C3)cc1,92
Cc1ccc(OCC(=O)Nc2cncc(-c3nc4ccccc4o3)c2)cc1,2
CCOC(=O)c1cc(-c2nc(-c3ccccc3)cs2)c(C)nc1C(F)(F)F,-36
CCOC(=O)Cc1c(C(=O)OCC)c(C)cn1C,55
O=c1cc(O)c2c(=O)n(-c3ccccc3)c(-c3ccccc3)cc2o1,-100*
